PubChem BioAssay
Activity calls are given as the source filed them. Unless noted, the rule behind the calls is not given here.

Columns and labels:
[1] = anti-His antibody binders, primary screen, artefact control for SMM control protein annotation, biochemical, small-molecule microarray, 635 nm fluorescence (AID 1128); conditions: anti-His Alexa647 antibody binding, higher = more signal;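 note: score merges feature fluorescence with signal-to-noise for each printed compound spot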
[2] = system: Human papillomavirus type 1a E7 protein (residues 1-88); assay: HPV1a E7 small-molecule binders, primary screen, biochemical, small-molecule microarray, residues 1-88, 635 nm (AID 1129); conditions: small-molecule microarray binding, fluorescence 635 nm; higher = more signal
[3] = target: Focal adhesion kinase 1 (Homo sapiens) (UniProt Q05397); assay: small-molecule microarray binders of FAK, primary screen, biochemical, 635/667 nm fluorescence, BSA, DTT (AID 1130); conditions: PTK2 binding, 635 nm fluorescence, higher = more signal;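 note: composite of spot emission at 667 nm and signal to noise over triplicate slides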
[4] = system: Fibrinogen (Alexa647-labelled); assay: fibrinogen binders on compound microarrays, profiling panel, artefact control for SMM control-protein annotation, biochemical, small-molecule microarray, 635/667 nm fluorescence (AID 1131); conditions: fibrinogen-A647 binding fluorescence, higher = more signal;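 note: z-score merges 667 nm fluorescence with per-spot signal-to-noise over triplicate slides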
[5] = target: Follistatin (Homo sapiens) (UniProt P19883); assay: follistatin binders on small-molecule microarrays, primary screen, biochemical, small-molecule microarray, 635/667 nm fluorescence (AID 1132); conditions: FST binding, 635 nm fluorescence, higher = more signal
[6] = target: Fibroblast growth factor 2 (Homo sapiens) (UniProt P09038); assay: FGF2 binders on small-molecule microarrays, primary screen, biochemical, small-molecule microarray, 635/667 nm fluorescence (AID 1133); conditions: small-molecule microarray binding, FGF2, fluorescence 635/667; higher = more signal
[7] = mitochondrial membrane potential change in A549 cells, profiling panel, cell-based, JC-1 fluorescence, basal, 24 h, 100 nL (AID 1138); conditions: higher = more signal;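 note: A549 lung adenocarcinoma cells under basal conditions with no added stimulus; test concentration not given here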
Lefty1 = Lefty1 binders on small-molecule microarrays, primary screen, biochemical, small-molecule microarray, 635/667 nm fluorescence (AID 1139); conditions: small-molecule microarray binding, fluorescence 635/667; higher = more signal
[8] = system: wheat germ agglutinin (Triticum aestivum), Alexa647-labelled; assay: wheat germ agglutinin binders on compound microarrays, profiling panel, artefact control for SMM control-protein annotation, biochemical, small-molecule microarray, 635/667 nm fluorescence (AID 1140); conditions: WGA-A647 binding, 635 nm fluorescence, higher = more signal;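 note: score merges 667 nm feature emission with signal to noise over triplicate slides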
[9] = target: Luciferin 4-monooxygenase (Photinus pyralis) (UniProt P08659); assay: firefly luciferase enzyme inhibitors, primary screen, biochemical, luminescence, purified enzyme, 2006 set (AID 1141); conditions: SteadyGlo luminescence, 30 min, higher = more signal, called active from +8 up or from −8 down;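 note: cell-free assay with purified firefly luciferase at 100 ng per well in PBS; test concentration not given here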
[10] = system: Wnt5a (protein binding on small-molecule microarray); assay: Wnt5a binders on small-molecule microarray, primary screen, biophysical, 635/667 nm fluorescence (AID 1142); conditions: 635 nm fluorescence, higher = more signal;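 note: fluorescence read at 667 nm with signal to noise per printed feature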
[11] = cell viability in Huh7 cells, primary screen, cytotoxicity control for HCV replication inhibitor project, CellTiter-Glo luminescence, basal, 48 h (AID 1143); conditions: Huh7 HCV replicon, higher = more signal, called active from +8 up or from −8 down;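 note: Huh7 hepatoma cells carrying a hepatitis C replication reporter with no stimulus; test concentration not given here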
[12] = P. aeruginosa biofilm formation inhibitors, primary screen, PAO1 strain, BacTiter-Glo luminescence, LB-PBS (AID 1144); conditions: 12 h, higher = more signal
[13] = CREB reporter modulators without forskolin, primary screen, cell-based, PC12, CRE-LacZ reporter, unstimulated (AID 1145); conditions: no forskolin, luminescence, 4.5 h, higher = more signal, called active from +8 up or from −8 down
[14] = CREB reporter modulators under forskolin, primary screen, cell-based, PC12, CRE-LacZ reporter, forskolin-stimulated (AID 1146); conditions: luminescence, 4.5 h, higher = more signal, called active from +8 up or from −8 down;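 note: PC12 cells with 6xCRE LacZ reporter stimulated by forskolin 10 µM; beta-galactosidase reporter signal reflecting CREB driven transcription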
[15] = target: Streptavidin (Streptomyces avidinii) (UniProt P22629); assay: streptavidin binders on small-molecule microarray, primary screen, artefact control for SMM compound annotation, biophysical, 635/667 nm fluorescence (AID 1147); conditions: streptavidin binding, higher = more signal;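 note: signal reflects streptavidin binding to arrayed compounds as a control protein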
[16] = small-molecule binders of probe aInhba, primary screen, biochemical, small-molecule microarray, 635/667 nm fluorescence (AID 1148); conditions: higher = more signal;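 note: score merges 667nm spot fluorescence with signal-to-noise for antibody binding to printed compounds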
Torsin-1A (Homo sapiens) [17] = target: Torsin-1A (Homo sapiens) (UniProt O14656); assay: torsin A binders from cell lysate, primary screen, small-molecule microarray, wild-type, 635/667 nm (AID 1149); conditions: COS7 hTOR1A-WT lysate, 635 nm fluorescence, higher = more signal
Torsin-1A (Homo sapiens) [18] = target: Torsin-1A (Homo sapiens) (UniProt O14656); assay: small-molecule binders of mutant TOR1A in lysate, primary screen, cell lysate, small-molecule microarray, COS7 lysate, 635/667 nm fluorescence (AID 1150); conditions: COS7 hTOR1A mutant lysate, 635 nm fluorescence, higher = more signal;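 note: score pools 667 nm emission and signal to noise measuring lysate protein binding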
[19] = system: Sonic hedgehog protein (Shh); assay: small-molecule binders of Shh protein, primary screen, biochemical, small-molecule microarray, 635/667 nm fluorescence (AID 1151); conditions: small-molecule microarray binding, 635 nm fluorescence; higher = more signal;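 note: Shh protein binding to compounds spotted on small-molecule microarray slides; score combines spot fluorescence intensity with signal-to-noise across triplicate slides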

Sequence of Focal adhesion kinase 1 (Homo sapiens) (Q05397 whole entry, looked up): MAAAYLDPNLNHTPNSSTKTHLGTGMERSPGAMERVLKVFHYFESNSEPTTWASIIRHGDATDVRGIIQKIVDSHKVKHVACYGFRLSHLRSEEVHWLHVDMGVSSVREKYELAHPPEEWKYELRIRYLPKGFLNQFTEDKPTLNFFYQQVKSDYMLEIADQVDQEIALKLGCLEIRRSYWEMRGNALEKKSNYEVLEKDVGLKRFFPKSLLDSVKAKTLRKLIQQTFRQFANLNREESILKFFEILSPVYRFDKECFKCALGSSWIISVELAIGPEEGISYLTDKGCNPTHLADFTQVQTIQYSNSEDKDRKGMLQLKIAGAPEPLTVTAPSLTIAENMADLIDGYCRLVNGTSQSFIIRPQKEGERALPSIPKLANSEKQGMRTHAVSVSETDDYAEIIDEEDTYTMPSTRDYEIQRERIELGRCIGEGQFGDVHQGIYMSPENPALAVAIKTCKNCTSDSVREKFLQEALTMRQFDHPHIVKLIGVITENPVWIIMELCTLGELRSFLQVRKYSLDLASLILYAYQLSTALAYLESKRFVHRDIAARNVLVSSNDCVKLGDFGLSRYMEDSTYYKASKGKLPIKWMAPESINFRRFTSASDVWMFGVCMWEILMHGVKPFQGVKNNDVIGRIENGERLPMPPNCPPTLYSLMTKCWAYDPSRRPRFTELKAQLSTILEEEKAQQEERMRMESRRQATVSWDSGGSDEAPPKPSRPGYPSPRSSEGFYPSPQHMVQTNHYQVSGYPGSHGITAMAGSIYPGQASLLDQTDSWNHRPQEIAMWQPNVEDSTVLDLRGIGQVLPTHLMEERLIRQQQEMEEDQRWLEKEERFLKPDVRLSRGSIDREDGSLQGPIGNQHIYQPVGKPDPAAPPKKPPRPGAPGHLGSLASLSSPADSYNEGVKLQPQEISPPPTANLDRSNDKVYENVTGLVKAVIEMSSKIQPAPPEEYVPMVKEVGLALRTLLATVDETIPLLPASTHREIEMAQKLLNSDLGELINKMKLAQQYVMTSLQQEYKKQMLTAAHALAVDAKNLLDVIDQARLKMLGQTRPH
Sequence of Luciferin 4-monooxygenase (Photinus pyralis) (P08659 whole entry, looked up): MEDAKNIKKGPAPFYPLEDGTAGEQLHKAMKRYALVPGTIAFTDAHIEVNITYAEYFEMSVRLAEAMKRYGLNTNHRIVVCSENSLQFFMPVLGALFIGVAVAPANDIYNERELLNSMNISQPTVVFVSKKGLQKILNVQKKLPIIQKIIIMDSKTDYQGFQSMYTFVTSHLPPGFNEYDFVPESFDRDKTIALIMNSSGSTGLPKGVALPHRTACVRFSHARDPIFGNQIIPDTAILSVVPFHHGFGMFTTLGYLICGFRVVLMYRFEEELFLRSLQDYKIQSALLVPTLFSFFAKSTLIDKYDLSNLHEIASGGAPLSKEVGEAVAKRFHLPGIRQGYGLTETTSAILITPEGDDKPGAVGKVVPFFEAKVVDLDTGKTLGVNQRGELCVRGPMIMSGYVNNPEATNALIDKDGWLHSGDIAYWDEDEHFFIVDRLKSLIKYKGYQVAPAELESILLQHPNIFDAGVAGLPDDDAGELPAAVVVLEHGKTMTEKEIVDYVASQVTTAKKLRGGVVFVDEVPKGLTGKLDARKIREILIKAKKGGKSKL
Sequence of Torsin-1A (Homo sapiens) (O14656 whole entry, looked up): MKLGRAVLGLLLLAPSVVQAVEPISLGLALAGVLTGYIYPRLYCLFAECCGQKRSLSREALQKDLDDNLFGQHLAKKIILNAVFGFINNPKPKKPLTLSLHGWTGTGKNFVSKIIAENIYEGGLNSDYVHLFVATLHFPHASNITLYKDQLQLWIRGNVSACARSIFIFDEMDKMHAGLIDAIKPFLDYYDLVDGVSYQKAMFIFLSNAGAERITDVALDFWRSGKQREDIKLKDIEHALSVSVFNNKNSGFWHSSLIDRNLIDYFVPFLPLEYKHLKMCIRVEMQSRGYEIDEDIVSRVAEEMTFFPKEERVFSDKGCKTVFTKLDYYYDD
Sequence of Streptavidin (Streptomyces avidinii) (P22629 whole entry, looked up): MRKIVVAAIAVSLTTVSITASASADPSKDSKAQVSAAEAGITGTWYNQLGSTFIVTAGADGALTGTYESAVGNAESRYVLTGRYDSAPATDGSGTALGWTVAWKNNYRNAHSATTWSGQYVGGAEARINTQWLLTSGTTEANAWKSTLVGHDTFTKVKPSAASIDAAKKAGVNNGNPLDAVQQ
Sequence of Follistatin (Homo sapiens) (P19883 whole entry, looked up): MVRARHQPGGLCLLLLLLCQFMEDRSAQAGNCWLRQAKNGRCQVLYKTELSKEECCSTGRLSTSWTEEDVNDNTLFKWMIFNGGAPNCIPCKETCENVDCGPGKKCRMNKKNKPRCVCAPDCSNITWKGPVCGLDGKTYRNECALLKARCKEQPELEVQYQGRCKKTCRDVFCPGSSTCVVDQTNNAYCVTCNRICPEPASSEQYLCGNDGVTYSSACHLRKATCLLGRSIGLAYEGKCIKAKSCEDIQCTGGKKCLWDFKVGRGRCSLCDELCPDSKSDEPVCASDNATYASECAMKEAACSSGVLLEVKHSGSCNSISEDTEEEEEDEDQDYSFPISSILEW
Sequence of Fibroblast growth factor 2 (Homo sapiens) (P09038 whole entry, looked up): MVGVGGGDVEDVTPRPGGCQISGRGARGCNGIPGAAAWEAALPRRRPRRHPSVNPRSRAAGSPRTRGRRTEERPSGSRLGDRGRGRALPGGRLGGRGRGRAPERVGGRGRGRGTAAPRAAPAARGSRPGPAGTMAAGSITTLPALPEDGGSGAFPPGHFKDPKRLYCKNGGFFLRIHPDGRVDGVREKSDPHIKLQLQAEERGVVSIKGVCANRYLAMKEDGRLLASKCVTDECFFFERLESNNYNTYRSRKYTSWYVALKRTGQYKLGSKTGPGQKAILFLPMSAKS

Q: With `NCCCCCCNC(=O)[C@H]1C[C@H]2C(=O)N[C@@H](Cc3ccccc3)C(=O)N2[C@H]1c1ccc(O)cc1` as the compound, how does the composite z-score [1] read?
A: 2.04

Q: What about the composite z-score [2] of the same compound?
A: 0.692

Q: And the composite z-score [3]?
A: 0.937

Q: And the composite z-score [4]?
A: 0.999

Q: And the composite z-score [5]?
A: 1.32

Q: And the composite z-score [6]?
A: 0.619

Q: And the z-score [7]?
A: -0.267

Q: And the composite z-score (Lefty1)?
A: 0.795

Q: And the composite z-score [8]?
A: 1.1

Q: And the z-score [9]?
A: 0.166 (inactive)

Q: And the composite z-score [10]?
A: 0.21

Q: And the z-score [11]?
A: 0.277 (inactive)

Q: And the z-score [12]?
A: -0.652 (inactive)

Q: What about the z-score [13] of the same compound?
A: -1.48 (inactive)

Q: What about the z-score [14] of the same compound?
A: -1.24 (inactive)

Q: And the composite z-score [15]?
A: 1.38

Q: What about the composite z-score [16] of the same compound?
A: 0.103

Q: What about the composite z-score (Torsin-1A (Homo sapiens) [17]) of the same compound?
A: 2.14

Q: And the composite z-score (Torsin-1A (Homo sapiens) [18])?
A: 0.394

Q: And the composite z-score [19]?
A: 1.07

Q: Which composite z-score [1] does the source give for `CO[C@H]1O[C@H](CO)[C@@H](OC(=O)Nc2ccccc2-c2ccccc2)[C@H](OC(=O)Nc2ccc3c(c2)OCO3)[C@@H]1OC(=O)Nc1ccc2c(c1)OCO2` here?
A: 0.971

Q: What about the composite z-score [2] of the same compound?
A: 1.27

Q: And the composite z-score [3]?
A: 0.485

Q: What about the composite z-score [4] of the same compound?
A: 0.991

Q: And the composite z-score [5]?
A: 1.24

Q: What about the composite z-score [6] of the same compound?
A: 0.853

Q: What about the z-score [7] of the same compound?
A: 1.56

Q: And the composite z-score (Lefty1)?
A: 1.16

Q: What about the composite z-score [8] of the same compound?
A: 0.412

Q: And the z-score [9]?
A: -7.93 (inactive)

Q: What about the composite z-score [10] of the same compound?
A: 0.25

Q: And the z-score [11]?
A: -2.72 (inactive)

Q: And the z-score [12]?
A: 0.233 (inactive)

Q: What about the z-score [13] of the same compound?
A: 0.792 (inactive)

Q: And the z-score [14]?
A: -1.52 (inactive)

Q: And the composite z-score [15]?
A: 0.282

Q: And the composite z-score [16]?
A: 0.361

Q: And the composite z-score (Torsin-1A (Homo sapiens) [17])?
A: 0.388

Q: And the composite z-score (Torsin-1A (Homo sapiens) [18])?
A: 1.41

Q: And the composite z-score [19]?
A: 0.91

Q: For `COc1ccc([Si](C)(C)[C@H]2[C@H](CCO)O[C@@]3(C(=O)N(Cc4cccc(N5CCCCC5=O)c4)c4ccccc43)[C@@H]2C)cc1`, which composite z-score [1] is on record?
A: 1.16

Q: What about the composite z-score [2] of the same compound?
A: 1.15

Q: And the composite z-score [3]?
A: 0.362

Q: And the composite z-score [4]?
A: 0.848

Q: And the composite z-score [5]?
A: 1.26

Q: And the composite z-score [6]?
A: 0.403

Q: What about the z-score [7] of the same compound?
A: 0.589

Q: What about the composite z-score (Lefty1) of the same compound?
A: 1.06

Q: What about the composite z-score [8] of the same compound?
A: 0.418

Q: And the z-score [9]?
A: -1.34 (inactive)

Q: What about the composite z-score [10] of the same compound?
A: 0.416

Q: And the z-score [11]?
A: -7.87 (inactive)

Q: And the z-score [12]?
A: -1.05 (inactive)

Q: And the z-score [13]?
A: 2.39 (inactive)

Q: And the z-score [14]?
A: -1.82 (inactive)

Q: And the composite z-score [15]?
A: 0.569

Q: What about the composite z-score [16] of the same compound?
A: -0.116

Q: And the composite z-score (Torsin-1A (Homo sapiens) [17])?
A: -0.0387

Q: What about the composite z-score (Torsin-1A (Homo sapiens) [18]) of the same compound?
A: 0.299

Q: And the composite z-score [19]?
A: 1.5

Q: What does the source list for `COc1cc(OC)c(C(O)C2C=CC3C(=O)N(c4ccccc4)C(=O)C3N2Nc2ccc(C#N)cc2)cc1Br` (stereo not given)?
A: composite z-score [1]: 1.36; composite z-score [2]: 1.02; composite z-score [3]: 0.707; composite z-score [4]: 0.674; composite z-score [5]: 1.22; composite z-score [6]: 0.217; z-score [7]: 0.658; composite z-score (Lefty1): -0.129; composite z-score [8]: 1.13; z-score [9]: 0.289 (inactive); composite z-score [10]: 0.507; z-score [11]: 0.411 (inactive); z-score [12]: -0.245 (inactive); z-score [13]: 2.17 (inactive); z-score [14]: -0.475 (inactive); composite z-score [15]: 1.9; composite z-score [16]: 0.451; composite z-score (Torsin-1A (Homo sapiens) [17]): 0.367; composite z-score (Torsin-1A (Homo sapiens) [18]): 0.99; composite z-score [19]: -0.186

Q: For `[N-]=[N+]=NCc1ccccc1C[C@]1(C(=O)NCC(O)CO)N=C(c2ccc(OCCCO)cc2)O[C@H]1c1ccccc1CN=[N+]=[N-]` (stereo not given in full), which composite z-score [1] is on record?
A: 2.73

Q: What about the composite z-score [2] of the same compound?
A: 1.2

Q: And the composite z-score [3]?
A: 0.116

Q: And the composite z-score [4]?
A: 0.973

Q: And the composite z-score [5]?
A: 1.3

Q: What about the composite z-score [6] of the same compound?
A: 0.495

Q: What about the z-score [7] of the same compound?
A: 0.618

Q: And the composite z-score (Lefty1)?
A: -0.204

Q: And the composite z-score [8]?
A: 0.205

Q: What about the z-score [9] of the same compound?
A: -0.0074 (inactive)

Q: What about the composite z-score [10] of the same compound?
A: 0.493

Q: What about the z-score [11] of the same compound?
A: -4.68 (inactive)

Q: And the z-score [12]?
A: -0.998 (inactive)

Q: What about the z-score [13] of the same compound?
A: 0.447 (inactive)

Q: What about the z-score [14] of the same compound?
A: -1.32 (inactive)

Q: And the composite z-score [15]?
A: 0.661

Q: And the composite z-score [16]?
A: 0.404

Q: What about the composite z-score (Torsin-1A (Homo sapiens) [17]) of the same compound?
A: 0.408

Q: What about the composite z-score (Torsin-1A (Homo sapiens) [18]) of the same compound?
A: 1.09

Q: What about the composite z-score [19] of the same compound?
A: -0.881
